This is a sample that favours compounds with a hit; in the whole collection about 17% have one here.
HepG2 tox = kills HepG2 cells in TGF-b inhibitor counter-screen; hit rate 0.76% among 410,000; HepG2 CAGA-GFP viability, ATP luminescence, 18 h; Potency, µM (doses to about 46.1 µM), actives largely listed as cytotoxic; AID 588856
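HepG2 CAGA-GFP cells (1000/well, DMEM with 1% FBS) received compound, then TGF-beta at 500 pg/mL final, and were incubated 18 hours at 37 degrees C. Viability was read by CellTiter-Glo luminescence. Media-only wells were set as complete cell-killing and DMSO as no toxicity.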
ATXN2 expr inh = reduces ATXN2 reporter expression in HEK-293 cells; hit rate 0.72% among 360,000; HEK-293 ATXN2-luciferase reporter, luminescence, 24 h; Potency, µM (top dose mostly 57 µM), hits mostly inhibitors; also: nearly all actives have a fitted effect of over 55% in size
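ATXN2-luciferase reporter cells (luciferase flanked by upstream and downstream ATXN2 gene portions) were treated 24 h at 37 °C with compounds at up to 57 uM. SteadyGlo luminescence gave expression; GF-AFC fluorescence gave viability.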
DT40 TDP1 CPT = DT40-hTDP1 cell growth loss with CPT | chicken DT40 Tdp1-/-;hTDP1 cells + 20 nM CPT, ATP luminescence, 48 h | Potency, µM (highest dose often 46.2 µM), actives largely listed as inhibitors | hit rate 12% among 420,000; also: nearly all actives have a fitted effect of over 55% in size
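Chicken DT40 Tdp1-/- cells stably complemented with human TDP1 were seeded at 400 cells/well in medium containing 20 nM camptothecin, exposed to pin-transferred compounds, and grown at 37 °C for at least 48 hr. Viability was read as ATP luminescence.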
TGFb inhibitor = blocks TGF-b signaling; HepG2 CAGA-GFP TGF-b/SMAD3 reporter, GFP fluorescence, 18 h; TGF-beta stimulated, 500 pg/mL final; Potency, µM (highest dose often 46.1 µM), most hits filed as inhibitors; hit rate 1.2% among 410,000; AID 588855; also: nearly all actives have a fitted effect of over 65% in size
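Cell-based qHTS in HEPG2 carrying a CAGA-GFP Smad reporter; compounds added before 500 pg/mL final TGF-beta, 18 h incubation at 37 degrees C, GFP fluorescence quantified per cell by imaging cytometry.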
DT40 TDP1 no CPT = qHTS for Inhibitors of human tyrosyl-DNA phosphodiesterase 1 (TDP1): qHTS in cells in absence of CPT; DT40 Tdp1-/- hTDP1 cells, no CPT, ATP luminescence, 48 h; hit rate 15% among 420,000; Potency, µM (doses to about 46.2 µM), hits mostly inhibitors; AID 686978, 2013; also: nearly all actives have a fitted effect of over 55% in size
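Camptothecin absent (DMSO only). Human TDP1-complemented DT40 knockout cells, 400 cells/well, 37 °C for minimum 48 hr; ATP measured via CellTiter-Glo, 30 min dark incubation, luminescence.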
S2 tox = reduces viability in counter-screen for ATXN expression inhibitors. S2 cells (HEK-293 line with an ATXN2-luciferase reporter) viability, CellTiter-Fluor protease fluorescence, 24 h. Potency, µM (top dose mostly 56.7 µM), usual class: cytotoxic. hit rate 0.49% among 400,000. AID 651635; also: nearly all actives have a fitted effect of over 40% in size
Of the large screens only hits and unclear results are named; the others gave an inactive call. Calls follow the shape of the dose curve; as a rule, active = well fitted curve in the direction sought with a large enough effect; inconclusive = small, poorly fitted or top-dose-only effect, or another doubt; inactive = no such curve, though single readings can be large; an effect the other way counts as inactive or inconclusive.

Cc1ccc(-n2nc(C(=O)Nc3ccc(Br)cc3C)c(=O)n(C)c2=O)cc1	none
COc1ccc(OC(C)C(=O)N(C)Cc2nc(-c3cccc(C)c3)no2)cc1 (centres undefined)	DT40 TDP1 no CPT inconclusive
COc1ccc(C(=O)N2CCC(C)(C(=O)NS(=O)(=O)C3CC3)C2)c(OC)c1 (centres undefined)	none
CCOc1ccccc1N1CCN(C(=O)C2=CC=CN3CCS(=O)(=O)N=C23)CC1	DT40 TDP1 no CPT inconclusive (no result: ATXN2 expr inh)
CCOc1ccc(/C=N/OCC(=O)NCc2ccc3c(c2)OCO3)cc1OC	DT40 TDP1 CPT inconclusive, TGFb inhibitor inconclusive, DT40 TDP1 no CPT inconclusive
CC[C@@]1(c2ccccc2)C(=O)N(C(=O)OC)N1C(=O)OC	DT40 TDP1 CPT 8.2µM, DT40 TDP1 no CPT inconclusive, S2 tox inconclusive
CCOc1ccc(C2C(=O)N(C3CCCCCC3)CC(=O)N2CCC2=CCCCC2)cc1OC (centres undefined)	DT40 TDP1 CPT 23.1µM, TGFb inhibitor inconclusive, DT40 TDP1 no CPT 16.4µM (no result: ATXN2 expr inh, S2 tox)
CCn1c(/C=C/c2ccccc2)nc2ccccc21	DT40 TDP1 CPT inconclusive, DT40 TDP1 no CPT 26µM
CCOC(=O)c1sc(-c2ccc(Cl)cc2Cl)nc1O	DT40 TDP1 CPT 26µM, DT40 TDP1 no CPT 18µM (no result: S2 tox)
CCOc1ccc(-c2c(C)nn3c(C)c(C(=O)NC(C)c4ccccc4)cnc23)cc1OCC (centres undefined)	DT40 TDP1 CPT 21µM, DT40 TDP1 no CPT 16µM
COc1ccccc1C(=O)NCc1ccc2c(c1)CCN2C(=O)c1cccc(C)c1	DT40 TDP1 CPT inconclusive, DT40 TDP1 no CPT inconclusive (no result: ATXN2 expr inh, S2 tox)
COc1ccc(-c2nnc(SCc3nnc(-c4ccc(Cl)cc4)o3)n2-c2ccccc2)cc1	DT40 TDP1 CPT 16µM, TGFb inhibitor inconclusive, DT40 TDP1 no CPT 16µM, S2 tox inconclusive
CC(=O)NC(c1ccc(F)c(F)c1)c1nc(-c2cc3ccccc3o2)cs1 (centres undefined)	DT40 TDP1 no CPT inconclusive
Clc1cccc(-n2ncc3c(N4CCCCCC4)ncnc32)c1	none
CCOC(=O)c1ccc(N2CCOCC2)c(NS(=O)(=O)c2ccc(F)cc2)c1	none
COc1cccc(-c2nnc(Nc3nc4c(F)cccc4s3)o2)c1	DT40 TDP1 CPT 20.6µM, TGFb inhibitor inconclusive, DT40 TDP1 no CPT 23.1µM
Cc1ccc([C@H]2C[C@H](n3cc(COC(=O)c4ccccc4)nn3)[C@@H](O)CN2CC2CCCCC2)cc1	DT40 TDP1 CPT inconclusive, DT40 TDP1 no CPT 21µM, S2 tox inconclusive
COc1cccc(NC(=O)N(Cc2cn(C)c3ccccc23)C2CCCCC2)c1	ATXN2 expr inh inconclusive, DT40 TDP1 CPT 4.1µM, TGFb inhibitor inconclusive, DT40 TDP1 no CPT 7.3µM, S2 tox inconclusive
Cc1ccc2nc(NC(=O)C3CCN(S(=O)(=O)c4cccs4)CC3)sc2c1	ATXN2 expr inh inconclusive, DT40 TDP1 CPT 23µM, DT40 TDP1 no CPT 16µM
CCc1ccc(/C=c2\s/c(=C\C(=O)C(C)(C)C)[nH]c2=O)cc1	DT40 TDP1 CPT inconclusive, TGFb inhibitor inconclusive, DT40 TDP1 no CPT 23µM

Screening data deposited in PubChem by National Center for Advancing Translational Sciences (NCATS).
